From the supplement of paper PMC10849652
The full data set covers some 7,900 targets. This sample favours those with a hit. About 0.6% of all pairs of compound and target were hits.

How the values were obtained:
Assay in all cases: log2 fold change, soluble protein after heating vs DMSO (PISA); higher = thermal stabilisation; K562 cells, 10 uM, 30 min; active = over 0.2 and 3.5 SD of the protein, either way, in both replicates (recomputed)
saracatinib = compound: CN1CCN(CCOc2cc(OC3CCOCC3)c3c(Nc4c(Cl)ccc5c4OCO5)ncnc3c2)CC1 [saracatinib]
How it was run: (§1)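 K562 cells at 2×10^6 cells/mL were exposed to 10 μM compound for 30 min, then aliquots were heated for 3 min across 48°C-58°C, pooled, and extracted in PBS containing 0.5% NP-40 at 4°C. The supernatant after 21,000xg for 90 min was taken as soluble protein and measured by TMTpro 16plex LC-MS/MS with channel sums equalised. Thermal stability is reported relative to control samples, with values from duplicates. Fold changes are given on a log2 scale.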

sotrastaurin = compound: CN1CCN(c2nc(C3=C(c4c[nH]c5ccccc45)C(=O)NC3=O)c3ccccc3n2)CC1 [sotrastaurin]
How it was run: as §1

alvocidib = compound: CN1CC[C@H](c2c(O)cc(O)c3c(=O)cc(-c4ccccc4Cl)oc23)[C@H](O)C1 [alvocidib]
How it was run: as §1

Tubastatin A = compound: CN1CCc2c(c3ccccc3n2Cc2ccc(C(=O)NO)cc2)C1 [Tubastatin A]
How it was run: as §1

[1] = compound: CNC(=O)C1=CC=CC=C1NC2=NC(=NC=C2Cl)NC3=C(C=C(C=C3)N4CCOCC4)OC
How it was run: as §1

defactinib = compound: CNC(=O)c1ccc(Nc2ncc(C(F)(F)F)c(NCc3nccnc3N(C)S(C)(=O)=O)n2)cc1 [defactinib]
How it was run: as §1

rucaparib = compound: CNCc1ccc(-c2[nH]c3cc(F)cc4c3c2CCNC4=O)cc1 [rucaparib]
How it was run: as §1

[2] = compound: CNc1nc(-c2ccc3c(N)n[nH]c3c2)cc(N2C[C@@H](C(=O)NC3CCCCC3)CC[C@H]2C)n1
How it was run: as §1

encorafenib = compound: COC(=O)N[C@@H](C)CNc1nccc(-c2cn(C(C)C)nc2-c2cc(Cl)cc(NS(C)(=O)=O)c2F)n1 [encorafenib]
How it was run: as §1

[3] = compound: COC(=O)[C@H](CCSC)NC(=O)C1=C(C=C(C=C1)NC[C@H](CS)N)C2=CC=CC=C2
How it was run: as §1

[4] = compound: COC1=CC=C(C=C1)CN2C=CC3=C2C=C(C=C3)C(=O)NO
How it was run: as §1

filanesib = compound: CON(C)C(=O)N1N=C(c2cc(F)ccc2F)S[C@@]1(CCCN)c1ccccc1 [filanesib]
How it was run: as §1

zotarolimus = compound: CO[C@H]1C[C@@H]2CC[C@@H](C)[C@@](O)(O2)C(=O)C(=O)N2CCCC[C@H]2C(=O)O[C@H]([C@H](C)C[C@@H]2CC[C@H](n3cnnn3)[C@H](OC)C2)CC(=O)[C@H](C)/C=C(\C)[C@@H](O)[C@@H](OC)C(=O)[C@H](C)C[C@H](C)/C=C/C=C/C=C/1C [zotarolimus]
How it was run: as §1

idasanutlin = compound: COc1cc(C(=O)O)ccc1NC(=O)[C@@H]1N[C@@H](CC(C)(C)C)[C@](C#N)(c2ccc(Cl)cc2F)[C@H]1c1cccc(Cl)c1F [idasanutlin]
How it was run: as §1

alisertib = compound: COc1cc(Nc2ncc3c(n2)-c2ccc(Cl)cc2C(c2c(F)cccc2OC)=NC3)ccc1C(=O)O [alisertib]
How it was run: as §1

[5] = compound: COc1cc2nc(-c3cc(F)ccc3O)nc(N[C@@H]3CNC[C@H]3C(C)(C)O)c2cc1OC
How it was run: as §1

gefitinib = compound: COc1cc2ncnc(Nc3ccc(F)c(Cl)c3)c2cc1OCCCN1CCOCC1 [gefitinib]
How it was run: as §1

[6] = compound: COc1cccc2cc(-c3nc([C@H]4CC[C@H](C(=O)O)CC4)n4ncnc(N)c34)[nH]c12
How it was run: as §1

lapatinib = compound: CS(=O)(=O)CCNCc1ccc(-c2ccc3ncnc(Nc4ccc(OCc5cccc(F)c5)c(Cl)c4)c3c2)o1 [lapatinib]
How it was run: as §1

pictilisib = compound: CS(=O)(=O)N1CCN(Cc2cc3nc(-c4cccc5[nH]ncc45)nc(N4CCOCC4)c3s2)CC1 [pictilisib]
How it was run: as §1

Measured: log2 fold change

AHCYL1 (UniProt O43865)
Chain of UniProt O43865 (O43865 whole entry, looked up): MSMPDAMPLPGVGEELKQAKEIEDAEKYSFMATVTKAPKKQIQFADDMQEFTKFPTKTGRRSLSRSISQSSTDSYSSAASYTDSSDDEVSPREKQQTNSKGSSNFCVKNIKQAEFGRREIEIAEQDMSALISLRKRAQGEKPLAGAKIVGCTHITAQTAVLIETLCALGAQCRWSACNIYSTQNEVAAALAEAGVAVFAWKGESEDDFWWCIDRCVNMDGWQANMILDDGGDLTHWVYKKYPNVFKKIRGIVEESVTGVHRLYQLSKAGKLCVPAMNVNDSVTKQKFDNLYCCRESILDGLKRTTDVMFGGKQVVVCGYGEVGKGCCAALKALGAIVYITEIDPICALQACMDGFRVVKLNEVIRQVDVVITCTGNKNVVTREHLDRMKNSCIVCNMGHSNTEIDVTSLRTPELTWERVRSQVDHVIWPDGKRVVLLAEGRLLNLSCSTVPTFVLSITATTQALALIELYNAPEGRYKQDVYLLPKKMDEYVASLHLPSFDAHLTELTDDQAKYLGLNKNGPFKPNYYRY
inactive: saracatinib 0.101 | sotrastaurin 0.014 | alvocidib 0.1 | Tubastatin A -0.042 | [1] 0.182 | defactinib 0.104 | rucaparib 0.044 | [2] 0.061 | encorafenib -0.043 | [3] -0.005 | [4] 0.015 | filanesib -0.05 | zotarolimus -0.017 | idasanutlin -0.056 | alisertib -0.087 | [5] 0.046 | gefitinib 0.029 | [6] 0.093 | lapatinib 0.014 | pictilisib 0.126

ATAD3B (UniProt Q5T9A4)
inactive: saracatinib -0.047 | sotrastaurin -0.101 | alvocidib 0.091 | Tubastatin A -0.009 | [1] -0.084 | defactinib 0.096 | rucaparib 0.25 | [2] 0 | encorafenib 0.125 | [3] 0.033 | [4] -0.035 | filanesib 0.089 | zotarolimus -0.064 | idasanutlin 0.081 | alisertib 0.193 | [5] -0.138 | gefitinib -0.134 | [6] -0.136 | lapatinib -0.047 | pictilisib -0.161

ABCC5 (UniProt O15440)
inactive: saracatinib 0.107 | sotrastaurin -0.028 | alvocidib 0.007 | Tubastatin A 0.002 | [1] -0.02 | defactinib 0.019 | rucaparib 0.116 | [2] -0.003 | encorafenib -0.039 | [3] 0.026 | [4] -0.026 | filanesib 0.001 | zotarolimus -0.02 | idasanutlin 0.017 | alisertib -0.026 | [5] 0.053 | gefitinib 0.089 | [6] -0.05 | lapatinib 0 | pictilisib -0.037

BLOC1S3 (UniProt Q6QNY0)
Chain of UniProt Q6QNY0 (Q6QNY0 whole entry, looked up): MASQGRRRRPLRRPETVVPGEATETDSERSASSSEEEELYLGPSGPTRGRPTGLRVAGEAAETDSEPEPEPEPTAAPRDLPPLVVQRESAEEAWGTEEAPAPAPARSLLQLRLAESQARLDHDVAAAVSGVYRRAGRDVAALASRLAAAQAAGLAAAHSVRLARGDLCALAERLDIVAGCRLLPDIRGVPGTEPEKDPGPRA
inactive: saracatinib 0.049 | sotrastaurin 0.034 | alvocidib 0.015 | Tubastatin A -0.064 | [1] -0.05 | defactinib -0.044 | rucaparib -0.047 | [2] -0.031 | encorafenib -0.035 | [3] 0.028 | [4] -0.013 | filanesib -0.066 | zotarolimus -0.014 | idasanutlin -0.149 | alisertib 0.005 | [5] -0.018 | gefitinib 0.048 | [6] 0.058 | lapatinib -0.007 | pictilisib 0.126

AAMP (UniProt Q13685)
Chain of UniProt Q13685 (Q13685 whole entry, looked up): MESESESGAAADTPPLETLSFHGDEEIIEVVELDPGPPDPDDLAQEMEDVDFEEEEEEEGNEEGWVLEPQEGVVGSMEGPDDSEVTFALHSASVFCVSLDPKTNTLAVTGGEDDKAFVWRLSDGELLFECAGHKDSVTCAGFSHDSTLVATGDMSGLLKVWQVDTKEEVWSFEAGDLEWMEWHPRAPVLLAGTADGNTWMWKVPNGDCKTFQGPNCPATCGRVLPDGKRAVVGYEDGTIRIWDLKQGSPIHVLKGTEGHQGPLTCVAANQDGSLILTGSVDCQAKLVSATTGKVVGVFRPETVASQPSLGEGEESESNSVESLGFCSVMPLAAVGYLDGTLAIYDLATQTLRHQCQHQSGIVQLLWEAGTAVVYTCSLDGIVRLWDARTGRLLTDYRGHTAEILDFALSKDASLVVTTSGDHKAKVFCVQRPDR
inactive: saracatinib -0.002 | sotrastaurin 0.006 | alvocidib -0.017 | Tubastatin A -0.049 | [1] 0.022 | defactinib -0.102 | rucaparib 0.054 | [2] -0.014 | encorafenib -0.016 | [3] -0.009 | [4] -0.031 | filanesib 0.003 | zotarolimus 0.029 | idasanutlin -0.052 | alisertib -0.049 | [5] -0.027 | gefitinib 0.026 | [6] 0.033 | lapatinib 0.024 | pictilisib -0.002

ACBD6 (UniProt Q9BR61)
Chain of UniProt Q9BR61 (Q9BR61 whole entry, looked up): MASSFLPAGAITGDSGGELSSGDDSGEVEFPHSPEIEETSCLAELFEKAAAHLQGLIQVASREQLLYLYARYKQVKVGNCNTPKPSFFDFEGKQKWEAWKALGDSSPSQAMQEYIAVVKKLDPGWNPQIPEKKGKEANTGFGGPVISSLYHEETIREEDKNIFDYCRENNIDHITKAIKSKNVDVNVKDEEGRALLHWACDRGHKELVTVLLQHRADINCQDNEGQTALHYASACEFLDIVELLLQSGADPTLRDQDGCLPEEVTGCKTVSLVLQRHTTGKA
inactive: saracatinib -0.129 | sotrastaurin -0.115 | alvocidib -0.076 | Tubastatin A 0.196 | [1] 0.067 | defactinib -0.112 | rucaparib -0.061 | [2] 0.006 | encorafenib 0.098 | [3] -0.047 | [4] 0.099 | filanesib 0.034 | zotarolimus 0.016 | idasanutlin 0.09 | alisertib -0.088 | [5] 0.133 | gefitinib -0.018 | [6] -0.271 | lapatinib -0.14 | pictilisib 0.012

ARMC8 (UniProt Q8IUR7)
inactive: saracatinib -0.05 | sotrastaurin -0.07 | alvocidib -0.049 | Tubastatin A 0.009 | [1] 0.016 | defactinib -0.005 | rucaparib 0.017 | [2] 0.228 | encorafenib 0.026 | [3] -0.031 | [4] 0.056 | filanesib 0.048 | zotarolimus 0 | idasanutlin -0.016 | alisertib -0.08 | [5] -0.014 | gefitinib -0.029 | [6] -0.016 | lapatinib 0.046 | pictilisib 0.005

ADK (UniProt P55263)
inactive: saracatinib 0.158 | sotrastaurin 0.26 | alvocidib 0.305 | Tubastatin A -0.007 | [1] 0.119 | defactinib 0.055 | rucaparib -0.021 | [2] -0.017 | encorafenib -0.044 | [3] 0.002 | [4] -0.009 | filanesib -0.013 | zotarolimus -0.014 | idasanutlin -0.083 | alisertib -0.037 | [5] 0.015 | gefitinib 0.199 | [6] 0.007 | lapatinib 0.21 | pictilisib 0.167

ATP6V1F isoform 2 (UniProt Q16864)
inactive: saracatinib -0.198 | sotrastaurin 0.092 | alvocidib -0.174 | Tubastatin A 0.11 | [1] 0.031 | defactinib 0.007 | rucaparib -0.037 | [2] -0.129 | encorafenib -0.039 | [3] 0.238 | [4] 0.126 | filanesib 0.162 | zotarolimus 0.036 | idasanutlin 0.095 | alisertib -0.158 | [5] -0.151 | gefitinib 0.019 | [6] 0.021 | lapatinib -0.112 | pictilisib -0.054

ADAMTS5 (UniProt Q9UNA0)
inactive: saracatinib -0.107 | sotrastaurin -0.004 | alvocidib 0.007 | Tubastatin A 0.222 | [1] -0.13 | defactinib -0.021 | rucaparib -0.04 | [2] -0.048 | encorafenib -0.136 | [3] 0.028 | [4] 0.295 | filanesib -0.051 | zotarolimus -0.063 | idasanutlin -0.06 | alisertib 0.019 | gefitinib 0.012 | [6] 0.092 | pictilisib 0.198

ABCA3 (UniProt Q99758)
inactive: saracatinib 0.009 | sotrastaurin 0.121 | alvocidib 0.047 | Tubastatin A -0.05 | [1] 0.065 | defactinib 0.108 | rucaparib 0.11 | [2] 0.011 | encorafenib 0.192 | [3] -0.039 | [4] -0.044 | filanesib 0.062 | zotarolimus 0.03 | idasanutlin -0.021 | [5] 0.147 | lapatinib -0.084 | pictilisib 0.01

ATP1B3 (UniProt P54709)
Chain of UniProt P54709 (P54709 whole entry, looked up): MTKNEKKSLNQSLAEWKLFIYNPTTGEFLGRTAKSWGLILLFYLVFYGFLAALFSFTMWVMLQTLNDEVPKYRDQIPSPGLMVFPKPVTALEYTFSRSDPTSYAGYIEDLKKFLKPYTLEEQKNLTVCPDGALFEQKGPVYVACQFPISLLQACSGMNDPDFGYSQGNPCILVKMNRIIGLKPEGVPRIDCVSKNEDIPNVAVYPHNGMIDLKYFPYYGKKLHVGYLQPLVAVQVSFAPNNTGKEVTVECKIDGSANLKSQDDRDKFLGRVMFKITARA
inactive: saracatinib -0.019 | sotrastaurin 0.084 | alvocidib -0.038 | Tubastatin A -0.014 | [1] 0.004 | defactinib -0.047 | rucaparib -0.033 | [2] 0.016 | encorafenib -0.023 | [3] 0.034 | [4] 0.082 | filanesib 0.073 | zotarolimus -0.034 | idasanutlin 0.014 | alisertib -0.032 | [5] 0.034 | gefitinib 0.025 | [6] 0.092 | lapatinib -0.051 | pictilisib -0.012

BAD (UniProt Q92934)
Chain of UniProt Q92934 (Q92934 whole entry, looked up): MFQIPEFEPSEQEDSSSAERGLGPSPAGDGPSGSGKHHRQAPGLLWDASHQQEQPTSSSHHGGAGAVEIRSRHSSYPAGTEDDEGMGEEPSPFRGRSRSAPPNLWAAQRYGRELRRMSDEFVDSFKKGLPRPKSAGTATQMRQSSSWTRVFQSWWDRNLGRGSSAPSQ
inactive: saracatinib 0.021 | sotrastaurin 0.273 | alvocidib 0.005 | [1] -0.032 | defactinib 0.03 | rucaparib 0.032 | [2] -0.016 | encorafenib -0.047 | [3] -0.004 | [4] -0.103 | filanesib 0.124 | zotarolimus -0.073 | idasanutlin -0.049 | alisertib 0.103 | [5] -0.016 | gefitinib 0.115 | [6] 0.068 | lapatinib -0.037 | pictilisib 0.022

APAF1 (UniProt O14727)
Chain of UniProt O14727 (O14727 whole entry, looked up): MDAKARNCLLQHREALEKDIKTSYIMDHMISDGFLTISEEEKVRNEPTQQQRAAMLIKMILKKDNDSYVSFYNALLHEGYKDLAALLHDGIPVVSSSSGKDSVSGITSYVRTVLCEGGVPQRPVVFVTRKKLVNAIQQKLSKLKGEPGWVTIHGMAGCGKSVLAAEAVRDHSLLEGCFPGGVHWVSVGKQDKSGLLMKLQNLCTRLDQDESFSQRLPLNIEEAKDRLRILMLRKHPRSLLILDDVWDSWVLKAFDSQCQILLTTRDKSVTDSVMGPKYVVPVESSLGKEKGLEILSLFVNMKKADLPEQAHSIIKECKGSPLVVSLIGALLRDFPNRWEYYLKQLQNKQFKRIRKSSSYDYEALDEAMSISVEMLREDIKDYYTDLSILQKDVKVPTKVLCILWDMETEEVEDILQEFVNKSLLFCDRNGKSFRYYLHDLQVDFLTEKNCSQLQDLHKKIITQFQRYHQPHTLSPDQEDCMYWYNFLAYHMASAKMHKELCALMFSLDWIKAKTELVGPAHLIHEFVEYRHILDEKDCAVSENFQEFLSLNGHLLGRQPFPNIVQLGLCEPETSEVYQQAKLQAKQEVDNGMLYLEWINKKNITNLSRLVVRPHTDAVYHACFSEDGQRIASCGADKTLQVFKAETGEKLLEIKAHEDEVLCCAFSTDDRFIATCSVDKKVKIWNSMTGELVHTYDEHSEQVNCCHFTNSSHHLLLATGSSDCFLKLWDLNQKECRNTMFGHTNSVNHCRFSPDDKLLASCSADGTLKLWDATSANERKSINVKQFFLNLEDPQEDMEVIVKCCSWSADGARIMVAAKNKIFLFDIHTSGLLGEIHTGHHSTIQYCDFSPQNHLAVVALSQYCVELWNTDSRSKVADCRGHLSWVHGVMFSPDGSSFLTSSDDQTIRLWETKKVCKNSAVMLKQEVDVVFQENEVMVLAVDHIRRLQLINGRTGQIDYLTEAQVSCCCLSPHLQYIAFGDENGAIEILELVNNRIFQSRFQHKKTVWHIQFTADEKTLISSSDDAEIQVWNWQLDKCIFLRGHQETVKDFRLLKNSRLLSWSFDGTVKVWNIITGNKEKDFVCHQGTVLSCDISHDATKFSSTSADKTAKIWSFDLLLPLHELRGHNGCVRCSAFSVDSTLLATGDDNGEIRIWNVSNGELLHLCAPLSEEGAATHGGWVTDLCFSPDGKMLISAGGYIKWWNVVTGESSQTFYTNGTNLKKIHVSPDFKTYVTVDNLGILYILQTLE
inactive: saracatinib -0.088 | sotrastaurin 0 | alvocidib -0.026 | [1] 0.109 | defactinib 0.082 | rucaparib 0.103 | [2] 0.032 | encorafenib 0.158 | [3] 0.05 | [4] -0.023 | filanesib -0.066 | zotarolimus -0.03 | idasanutlin -0.068 | alisertib 0.08 | [5] 0.279 | gefitinib -0.163 | [6] 0.09 | lapatinib 0.369 | pictilisib -0.04

BRAF (UniProt P15056)
Chain of UniProt P15056 (P15056 whole entry, looked up): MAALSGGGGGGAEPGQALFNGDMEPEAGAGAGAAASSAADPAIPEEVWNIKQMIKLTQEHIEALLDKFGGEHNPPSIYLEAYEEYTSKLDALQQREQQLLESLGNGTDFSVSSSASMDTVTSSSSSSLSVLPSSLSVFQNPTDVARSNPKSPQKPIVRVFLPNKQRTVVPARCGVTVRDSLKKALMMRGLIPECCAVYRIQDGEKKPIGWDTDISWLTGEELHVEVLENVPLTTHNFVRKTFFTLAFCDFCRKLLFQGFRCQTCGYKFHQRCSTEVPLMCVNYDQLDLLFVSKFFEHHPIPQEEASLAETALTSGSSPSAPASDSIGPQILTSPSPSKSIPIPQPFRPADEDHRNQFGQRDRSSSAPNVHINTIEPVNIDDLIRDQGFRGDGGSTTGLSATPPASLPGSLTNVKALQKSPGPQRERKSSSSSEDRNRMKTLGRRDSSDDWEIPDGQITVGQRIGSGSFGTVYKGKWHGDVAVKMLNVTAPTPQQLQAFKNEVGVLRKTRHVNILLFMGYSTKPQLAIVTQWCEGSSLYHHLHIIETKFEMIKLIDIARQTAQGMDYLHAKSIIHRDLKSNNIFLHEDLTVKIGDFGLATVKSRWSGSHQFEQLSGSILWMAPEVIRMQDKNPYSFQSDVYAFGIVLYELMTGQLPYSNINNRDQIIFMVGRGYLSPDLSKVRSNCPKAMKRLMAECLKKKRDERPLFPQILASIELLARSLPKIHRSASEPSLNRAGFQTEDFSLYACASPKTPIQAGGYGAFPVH
inactive: saracatinib 0.029 | sotrastaurin -0.069 | alvocidib -0.059 | Tubastatin A 0.007 | [1] -0.02 | defactinib -0.058 | rucaparib 0.013 | [2] -0.059 | encorafenib 0.014 | [3] -0.037 | [4] -0.031 | filanesib -0.05 | zotarolimus -0.004 | idasanutlin -0.047 | alisertib 0.007 | [5] -0.076 | gefitinib 0.012 | [6] 0.015 | pictilisib -0.061

AASDH (UniProt Q4L235)
Chain of UniProt Q4L235 (Q4L235 whole entry, looked up): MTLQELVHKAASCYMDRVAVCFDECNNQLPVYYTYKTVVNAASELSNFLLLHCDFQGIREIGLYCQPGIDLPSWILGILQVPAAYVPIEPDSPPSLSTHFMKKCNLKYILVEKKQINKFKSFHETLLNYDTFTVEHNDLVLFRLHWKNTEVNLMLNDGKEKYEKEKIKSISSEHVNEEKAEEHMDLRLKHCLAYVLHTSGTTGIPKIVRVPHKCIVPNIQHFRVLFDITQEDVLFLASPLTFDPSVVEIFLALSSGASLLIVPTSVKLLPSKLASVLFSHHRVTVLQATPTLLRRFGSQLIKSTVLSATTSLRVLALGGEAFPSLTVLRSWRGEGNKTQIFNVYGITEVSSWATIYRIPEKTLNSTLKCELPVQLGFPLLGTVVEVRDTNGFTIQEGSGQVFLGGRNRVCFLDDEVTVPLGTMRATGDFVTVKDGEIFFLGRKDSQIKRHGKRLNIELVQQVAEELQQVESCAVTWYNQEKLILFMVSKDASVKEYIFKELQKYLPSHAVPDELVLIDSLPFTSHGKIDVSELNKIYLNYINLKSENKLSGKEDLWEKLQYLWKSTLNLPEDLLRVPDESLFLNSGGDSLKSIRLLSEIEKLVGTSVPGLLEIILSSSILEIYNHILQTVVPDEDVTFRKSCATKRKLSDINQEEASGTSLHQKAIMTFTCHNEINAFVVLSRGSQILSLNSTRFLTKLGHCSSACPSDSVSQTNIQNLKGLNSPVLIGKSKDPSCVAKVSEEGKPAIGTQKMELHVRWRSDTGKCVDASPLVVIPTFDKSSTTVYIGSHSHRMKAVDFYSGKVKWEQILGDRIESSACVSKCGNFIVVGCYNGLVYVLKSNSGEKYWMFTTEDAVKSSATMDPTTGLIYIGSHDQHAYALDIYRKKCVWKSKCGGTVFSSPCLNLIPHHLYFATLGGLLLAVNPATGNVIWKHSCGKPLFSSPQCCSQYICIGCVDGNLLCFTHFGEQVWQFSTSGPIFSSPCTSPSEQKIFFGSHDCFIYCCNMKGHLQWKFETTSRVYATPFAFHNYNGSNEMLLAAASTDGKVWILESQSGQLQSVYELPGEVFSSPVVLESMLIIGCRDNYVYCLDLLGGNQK
inactive: saracatinib 0.011 | sotrastaurin -0.067 | alvocidib -0.035 | Tubastatin A 0.16 | [1] -0.014 | defactinib -0.091 | [2] -0.036 | [3] -0.004 | [4] -0.13 | filanesib -0.01 | zotarolimus -0.221 | alisertib -0.141 | [5] 0.041 | gefitinib -0.143 | [6] 0.207 | lapatinib 0.063 | pictilisib 0.093
